PubChem BioAssay AID624172 (National Center for Advancing Translational Sciences (NCATS), 2012)
Out of some 380,000 compounds screened, about 25 (0.007%) were called active. The call rests on the fitted dose curve; in most records, active means well fitted activation curve with a large enough effect; inconclusive means small, poorly fitted or top-dose-only effect; inactive means no such curve, though single readings can be large or run the other way. Only a sample is shown.

Target: Glucagon-like peptide 1 receptor (Homo sapiens) (UniProt P43220)
Sequence (P43220 whole entry, looked up): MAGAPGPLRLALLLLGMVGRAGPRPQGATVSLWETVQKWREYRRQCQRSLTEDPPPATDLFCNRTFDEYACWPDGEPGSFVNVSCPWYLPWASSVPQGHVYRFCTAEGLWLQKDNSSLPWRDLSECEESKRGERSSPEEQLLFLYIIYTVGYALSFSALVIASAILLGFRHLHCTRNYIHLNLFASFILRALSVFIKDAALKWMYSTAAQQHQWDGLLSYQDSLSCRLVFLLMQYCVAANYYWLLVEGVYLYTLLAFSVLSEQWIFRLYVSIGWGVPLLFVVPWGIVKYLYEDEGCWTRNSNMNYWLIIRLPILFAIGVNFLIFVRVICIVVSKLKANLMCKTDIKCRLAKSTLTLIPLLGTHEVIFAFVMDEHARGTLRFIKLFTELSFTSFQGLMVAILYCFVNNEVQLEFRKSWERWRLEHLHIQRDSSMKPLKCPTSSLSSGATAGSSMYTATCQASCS
Test: qHTS of GLP-1 Receptor Agonists; further: % of control where 0% means no effect
Conditions: HEK293 GLP-1R CRE-luciferase, luminescence, 4-6 h, cells express a hypersensitive GLP-1R form; series mostly up to 45.6 µM; activation: at the top concentration
From the text: The overall goal of this project was to develop a novel assay for discovering small molecule ligands for class B1 G protein-coupled receptors (GPCRs). Very few agonists (or inverse agonists) with generally weak activity for this entire group of physiologically important receptors are known to date. To establish proof-of-principle that this critical bottleneck can be overcome with a suitable screening approach, our studies focused on the class B1 receptor for glucagon-like peptide-1 (GLP-1R), a potential therapeutic target for diabetes and neurodegenerative disease.
The assay was developed in a "mix and measure" format using a cell-based functional readout. Toward this goal, stably transfected HEK293 cell clones were established that co-express (i) a cAMP-responsive luciferase reporter gene, and (ii) GLP-1Rs that upon ligand interaction either stimulate (agonists) or inhibit (inverse agonists) luciferase activity. In different cell lines to be used for screening, expressed GLP-1Rs are specifically optimized for high sensitivity detection of either weak agonists (hypersensitive receptor) or inverse agonists (constitutively active receptor mutant). In addition, control cell lines were developed that express either the cAMP-responsive reporter gene without recombinant GLP-1Rs (enabling initial exclusion of GLP-1R independent effects of candidate probes), or the reporter gene together with wild type GLP-1Rs (for confirmation of probe activity at this receptor), or the reporter gene in combination with the constitutively active orphan receptor GPR119 (enabling initial exclusion of GLP-1R independent inhibitory effects of candidate inverse agonists).
To that end, this assay was optimized for 1536-well format and screened against the MLSMR.
NIH Molecular Libraries Probe Production Network [MLPCN]
NIH Chemical Genomics Center [NCGC]
PI Name: Martin Beinborn, Tufts Medical Center
In a white solid 1536-well plate, 6 uL of cells are dispensed in DMEM without phenol red, 10% Nu serum, and 1% pen-strep medium. The plates are then incubated for 12 hours at 37 deg C at 5% CO2 before 23 nL of compounds are added. After a 4-6 hr incubation at37 deg C and 5% CO2, 3 uL of detection reagent are added and after a 12 min incubation at RT, a luminescent read is obtained on the ViewLux.

activation, inactive:
COc1cc(CNCCSc2nnnn2C)ccc1OCc1c(F)cccc1Cl 2.51%
Cc1cccc(N2CCN(C(=O)c3cc4c(=O)oc5ccccc5c4s3)CC2C)c1 (stereo not given) -0.212%
CC(C)(O/N=C(\C(=O)N[C@@H]1C(=O)N2C(C(=O)[O-])=C(C[n+]3ccccc3)CS[C@@H]12)c1csc(N)n1)C(=O)O -3.84% [at 19.8 µM]
COc1ccccc1NC(=O)C1=C(C)Nc2ncnn2C1c1sccc1C (stereo not given) 9.66%
CCC(CCC(C)C1CCC2C3CC=C4CC(O)CC[C@@]4(C)C3CC[C@@]12C)C(C)C (stereo not given in full) 11.2%
Cc1sc2ncn(CC(=O)N3CCN(c4ccc(F)cc4)CC3)c(=O)c2c1S(=O)(=O)N1CCN(c2ncccn2)CC1 -4.64%
Cc1cccc(NC(=O)Cn2c(C(F)(F)F)nc3ccccc32)c1C -0.396%
COc1cc(OC)cc(C(=O)Nc2ccc3nc(Nc4cccc(C(F)(F)F)c4)cc(C)c3c2)c1 -14.1%
CC(=O)Oc1ccccc1C(=O)Nc1ncc([N+](=O)[O-])s1 -1.78%
COc1ccccc1CNC(=O)CCn1c(=O)c2ccccc2n(CC(=O)Nc2ccc(Br)cc2F)c1=O -2.58%
Cc1ccc(N2CCN(C(=O)CCc3c(C)nc4c(c3C)c(=O)n(C)c(=O)n4C)CC2)c(C)c1 -1.8%
C/C=C1\C2C=C(C)CC1(N)c1ccc(=O)[nH]c1C2 (stereo not given) -2.31%
CC(=O)NC(=O)c1ccccc1O -4.09%
CCCOc1ccc(-c2cccc(NS(=O)(=O)c3ccccc3)c2)nn1 -0.146%
Cc1ccc(S(=O)(=O)NC(=O)NN2C[C@H]3CCC[C@@H]3C2)cc1 -4.28% [at 19.8 µM]
COc1ccc(-c2c(C)nn3c(N4CCC(C(=O)NCCC(C)C)CC4)cc(C)nc23)cc1OC 0.364%
CN(C)CCCSc1ccccc1NC(=O)/C=C/c1ccccc1 6.6%
CCOC(=O)c1c(NC(=O)c2ccc(S(=O)(=O)N3CCCC(C)C3)cc2)sc2c1CCN(C(C)C)C2 (stereo not given) 8.14%
C[N+](C)(CCOc1ccccc1)Cc1cccs1 (tested in a mixture with another compound) 1.72%
CCOc1ccccc1NC(=O)C1=C(C)Nc2ncnn2C1c1ccc(NC(C)=O)cc1 (stereo not given) -6.86%
COc1cccc(CNCCSc2nnnn2C)c1OCc1ccccc1Cl 2.98%
CCc1ccc(C(=O)CC2(O)C(=O)N(CCc3ccccc3)c3ccc(Br)cc32)cc1 (stereo not given) -2.5%
COc1ccccc1CNC(=O)CCn1c(=O)c2ccccc2n(CC(=O)Nc2cccc(Cl)c2)c1=O -0.689%
COc1ccc(CCNc2nc(-c3ccc(F)cc3)cc(C(F)(F)F)n2)cc1OC -0.152%
CCc1ccc(Sc2cc(C(=O)NCCCOC(C)C)c3ccccc3n2)cc1 -7.03%
O=C(CSc1ncc(CO)n1Cc1ccc(Cl)cc1)NCc1ccc(F)cc1 8.49%
COCCNC(=O)c1ccc2c(c1)N=C(C)c1cc(C)ccc1S2 -0.88%
Oc1ccc(Cl)c2c1CCC2 4.26%
COc1ccccc1-c1cc2nc(C)c(CCC(=O)O)c(C)n2n1 -1.35%
O=C(CCS(=O)(=O)c1ccc2c(c1)NC(=O)CO2)Nc1cccc(C(F)(F)F)c1 -0.552%
CCCC[C@H]1C(=O)N(c2ccccc2)N(c2ccc(O)cc2)C1=O 1.82% [at 19.8 µM]
COc1ccc(-n2c(C)nc3c(cnn3-c3ccc(F)cc3)c2=O)cc1 -0.59%
COc1ccc2cc(-c3nc(Cl)c4c5c(sc4n3)CC(C)CC5)c(=O)oc2c1 (stereo not given) 1.37%
O=C(OCc1ccccc1)c1ccc(O)cc1 0.159%
Cc1ccccc1C(=O)Nc1cc(C)c(O)c(-c2nc3ccccc3o2)c1 -0.525%
O=C1c2c(O)cccc2[C@@H]([C@@H]2O[C@H](CO)[C@@H](O)[C@H](O)[C@H]2O)c2cc(CO)cc(O)c21 0.834%
CCOCCCNC(=O)c1cn(CC)c2ccc(S(=O)(=O)N3CCc4ccccc4C3)cc2c1=O 1.02%
CC(=O)N1CCc2cc(Br)cc(S(=O)(=O)CCC(=O)NCCc3ccc(Cl)cc3)c21 0.617%
COc1ccc(Nc2ncc(C(=O)Nc3cc(C)ccc3OC)c3ccccc23)cc1 0.74%
COc1cc2nc(SCC(=O)Nc3ccccc3F)n3nc(-c4ccccc4)nc3c2cc1OC -0.682%
CCN(CC)c1ccc(C2C(C(N)=O)=C(C)Nc3nc(SCc4ccccc4)nn32)cc1 (stereo not given) 2.01%
CCCCCn1c(=O)[nH]c2cc(C(=O)Nc3ccc(F)cc3)ccc2c1=O 0.528%
CC[C@]1(C)CC(=O)NC1=O -4.13%
COc1cc(OC)c(NC(=O)c2c3c(nn2C)-c2ccccc2SC3)cc1Cl 0.142%
COc1ccc(-c2cc(C(F)(F)F)nc(SCC(=O)N(C)Cc3ccccc3)n2)cc1OC 4%
CC1(C)O[C@@H]2C[C@@H]3[C@H]4C[C@@H](F)C5=CC(=O)C=C[C@]5(C)[C@@]4(F)[C@@H](O)C[C@]3(C)[C@]2(C(=O)CO)O1 -0.578%
Cc1ccc(C)c(N2C(=O)N(Cc3c(F)cccc3Cl)c3ccccc3S2(=O)=O)c1 0.891%
COc1cccc(CNC(=O)C(NS(=O)(=O)c2ccc3nc(C)sc3c2)C(C)C)c1 (stereo not given) -4.28%
Cc1cc2c(cc1S(=O)(=O)CCC(=O)Nc1ccc(OC(F)(F)F)cc1)OCC(=O)N2 18.1%
NC(=O)C(=O)N/N=C/c1ccc([N+](=O)[O-])o1 -3.04%
Cc1ccc(-c2ncc(Cl)cc2-c2ccc(S(C)(=O)=O)cc2)cn1 0.0129%
Cc1nnc(C(=O)NC(C)(C)c2nc(C(=O)NCc3ccc(F)cc3)c(O)c(=O)n2C)o1 12.6%
CC[C@]1([C@H]2O[C@@H]([C@@H]3O[C@](O)(CO)[C@@H](C)C[C@H]3C)C[C@H]2C)CC[C@@H]([C@]2(C)CC[C@@]3(C[C@@H](O)[C@@H](C)[C@@H]([C@H](C)[C@H](OC)[C@H](C)C(=O)O)O3)O2)O1 -2.14%
COc1ccc(NC(=O)C2CCCN(S(=O)(=O)c3c(C)[nH]c(=O)[nH]c3=O)C2)c(OC)c1 (stereo not given) -0.467%
Cc1cccc(C)c1NC(=O)NC1=CCCN1C 4.03%
CCCN(C(=O)Cn1cc(S(=O)(=O)N2CCN(c3ccccc3F)CC2)c2ccccc2c1=O)c1cccc(C)c1 -0.739%
C[C@@H]1C[C@H]2[C@@H]3C[C@H](F)C4=CC(=O)C=C[C@@]4(C)[C@]3(F)[C@H](O)C[C@]2(C)[C@@]1(O)C(=O)CO -0.723% [at 19.8 µM]
CCCC(=O)O[C@]1(C(=O)COC(=O)CC)CC[C@@H]2[C@@H]3CCC4=CC(=O)CC[C@]4(C)[C@H]3[C@@H](O)C[C@@]21C -1.61%
CC(=O)CC(c1ccccc1)C1C(=O)Oc2ccccc2C1=O (stereo not given) -4.85%
COc1cc2c(cc1OC)[C@@H](Cc1cc(OC)c(OC)c(OC)c1)[N+](C)(CCCOC(=O)CC/C=C/CCC(=O)OCCC[N+]1(C)CCc3cc(OC)c(OC)cc3[C@H]1Cc1cc(OC)c(OC)c(OC)c1)CC2 (stereo not given in full) -0.798%
Cc1cc(OCC(=O)NCC2(N(C)C)CCCCC2)cc(C)c1Cl -2.17%
CC(=O)c1ccc(NC(=O)C2CCN(S(=O)(=O)c3c(C)noc3/C=C/c3ccc(C)cc3)CC2)cc1 -2.34%
COc1ccc(NC(=O)c2cnc(Nc3ccc(C)c(Cl)c3)c3ccccc23)cc1OC -1.26%
O=C(NCc1ccccc1)C1CCN(S(=O)(=O)c2ccc3[nH]c(=O)ccc3c2)CC1 1.16%
CC1=Nc2cc(C(=O)N3CCC(C)CC3)ccc2Sc2ccc(Cl)cc21 0.558%
Cc1cn([C@H]2CC(F)[C@@H](CO)O2)c(=O)[nH]c1=O (stereo not given in full) 7%
Cc1cccc(-n2c(=O)c3c(c4cc(C)ccc4n3C)n(CC(=O)Nc3ccccc3Cl)c2=O)c1 0.522%
O=C(O)CCCCC(=O)O -6.16%
Cc1ccc(CCNC(=O)Cn2c(-c3cccs3)cc3cc(F)ccc32)cc1 -0.201%
CC(C)(O)c1ccccc1CC[C@H](SCC1(CC(=O)O)CC1)c1cccc(/C=C/c2ccc3ccc(Cl)cc3n2)c1 5.38%
CO/N=C(\C(=O)N[C@@H]1C(=O)N2C(C(=O)O)=C(Cn3nnc(C)n3)CS[C@H]12)c1csc(N)n1 -4.78%
COc1ccc(CCNC(=O)CCCCn2c(=O)c3ccccc3n(Cc3ccccc3C)c2=O)cc1OC 12.4%
CCOc1ccc(CNCCSc2nnnn2C)cc1 -0.857%
CC(O)COc1ccccc1 (stereo not given) -2.13%
Cc1ccc(C(=O)Nc2ccc(OCc3cc(=O)n4c5c(sc4n3)CCCC5)cc2)cc1 -0.745%
COc1cc([C@@H]2c3cc4c(cc3[C@@H](O[C@@H]3O[C@@H]5CO[C@@H](C)O[C@H]5[C@H](O)[C@H]3O)[C@H]3COC(=O)[C@H]23)OCO4)cc(OC)c1OP(=O)(O)O -0.904%
Cn1c(=O)c2c(nc(NCCc3ccccc3)n2Cc2ccccc2Br)n(C)c1=O 1.23%
COc1ccccc1-c1ccnc2[nH]n(-c3ccccc3)c(=O)c12 0.335%
CN(C)CCCn1c(-c2ccc(Cl)cc2)csc1=Nc1ccccc1 15.8%
COc1cc(C[C@H]2NCCc3cc(O)c(O)cc32)cc(OC)c1OC 25.4%
O=C(Nc1cccc2cccnc12)c1cccc2c(Br)cccc12 0.0139%
COc1ccc(CCNC(=O)CCc2c(C)nc3c(c(C)nn3-c3ccc(C)c(C)c3)c2C)c(OC)c1OC -0.6%
CCn1cc(C(=O)OCC(=O)Nc2cc(C)cc(C)c2)c(=O)c2ccc(C)nc21 -2.48%
CN(CC(=O)Nc1ccccc1F)S(=O)(=O)c1ccc2c(c1)c(=O)n(C)c(=O)n2C -1.36%
Cc1c(O)cc2c(c1C)O[C@](C)(CCC[C@H](C)CCC[C@H](C)CCCC(C)C)CC2 7.18%
COc1ccc(C2(C#N)CCC(C(=O)O)CC2)cc1OC1CCCC1 (stereo not given) -2.56%
Cc1ccc(NC(=O)c2oc3ccccc3c2NC(=O)Cc2cccs2)cc1 0.593%
NNc1nnc(NN)c2ccccc12 12.5%
O=C(C1CCCN(S(=O)(=O)c2cccc3nonc23)C1)N1CCN(c2ccccc2F)CC1 (stereo not given) -1.48%
COc1cccc(NC(=O)N(Cc2cn(C)c3ccccc23)C2CCCCCC2)c1 -6.68%
